# In PubChem BioAssay (NCATS):
# Results filed as inconclusive are left out. A call without a number means that no potency is given here. Calls of active or inactive are those of the source. Unless noted, the call rests on the fitted dose curve; in most records, active means well fitted curve in the direction sought with a large enough effect; inconclusive means small, poorly fitted or top-dose-only effect, or another doubt; inactive means no such curve, though single readings can be large; an effect the other way counts as inactive or inconclusive. Residues, ends and D or L forms follow the SMILES beside them. *: point of attachment. Cbz = O=C(OCc1ccccc1)*
# Assays:
# [1] = Confirmation and Secondary Assay for Modulators of Hemoglobin Beta Chain Splicing at IVS2 654 locus (AID 910);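 further: HeLa cells stably carrying EGFP split by mutant beta-globin IVS2-654 intron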
# How it was run: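 HeLa cells stably expressing EGFP interrupted by β-globin IVS2-654 intron, seeded overnight in Opti-MEM/2% FCS, then treated 2 days at 37 °C. Restored splicing read as total peak GFP intensity per well by laser scanning cytometry (488 nm excitation, 500–520 nm emission); 500 nM antisense PNA as control.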
# [2] = Confirmation and Secondary Assay for Modulators of Hemoglobin Beta Chain Splicing at IVS2 705 locus (AID 930);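 further: HeLa cells stably expressing the EGFP-705 splicing reporter; series mostly up to about 46 µM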
# How it was run: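 Restored EGFP fluorescence after 2-day compound exposure reports splicing correction in IVS2-705 EGFP reporter HeLa cells; positive control was 500 nM splice-blocking PNA oligo. Signal measured as well total peak GFP intensity (488 nm excitation).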
# [3] = qHTS Assay for Identification of Small Molecule Agonists for Thrombopoietin (TPO) Signaling Pathway (AID 917)
# How it was run: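 Activators of TPO signaling were sought in murine Ba/F3 cells transfected with the human receptor, using a luciferase gene driven by the Glycoprotein IIb promoter; 24-hr compound exposure at 37 C alongside 26 pM TPO, in IL-3-free medium.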
# [4] = target: Muscarinic acetylcholine receptor M1 (Rattus norvegicus) (UniProt P08482); test: qHTS Assay for Antagonists of Acetylcholine Muscarinic M1 Receptor: Measurement of IP-One Response (AID 944); further: nearly all actives have a fitted effect of over 75% in size; further: potency means the concentration at half of the fitted maximal effect
# Sequence of Muscarinic acetylcholine receptor M1 (Rattus norvegicus) (P08482 whole entry, looked up): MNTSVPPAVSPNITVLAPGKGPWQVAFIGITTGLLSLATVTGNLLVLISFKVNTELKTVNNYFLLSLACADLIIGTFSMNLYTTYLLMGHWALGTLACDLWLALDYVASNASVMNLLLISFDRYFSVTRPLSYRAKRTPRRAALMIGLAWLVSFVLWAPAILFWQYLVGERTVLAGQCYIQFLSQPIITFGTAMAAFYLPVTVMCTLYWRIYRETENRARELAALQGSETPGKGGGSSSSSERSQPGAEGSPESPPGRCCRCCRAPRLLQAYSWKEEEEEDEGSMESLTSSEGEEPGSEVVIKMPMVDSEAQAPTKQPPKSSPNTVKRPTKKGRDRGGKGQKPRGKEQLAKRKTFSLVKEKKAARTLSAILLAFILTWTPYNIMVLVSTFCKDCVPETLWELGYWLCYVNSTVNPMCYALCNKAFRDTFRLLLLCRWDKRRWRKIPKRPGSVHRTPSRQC
# How it was run: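 CHO cells expressing rat M1 receptor, recovered overnight, were pre-incubated 10 min with compound, then stimulated 30 min with carbachol at EC80 (200 nM) in LiCl-containing buffer, pH 7.4. IP1 accumulation was read by HTRF (620/665 nm).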
# [5] = target: Pyruvate kinase (Leishmania mexicana) (UniProt Q27686); test: qHTS Validation Assay for Inhibitors of Leishmania Mexicana Pyruvate Kinase (AID 945)
# Sequence of Pyruvate kinase (Leishmania mexicana) (Q27686 2-499 E452W): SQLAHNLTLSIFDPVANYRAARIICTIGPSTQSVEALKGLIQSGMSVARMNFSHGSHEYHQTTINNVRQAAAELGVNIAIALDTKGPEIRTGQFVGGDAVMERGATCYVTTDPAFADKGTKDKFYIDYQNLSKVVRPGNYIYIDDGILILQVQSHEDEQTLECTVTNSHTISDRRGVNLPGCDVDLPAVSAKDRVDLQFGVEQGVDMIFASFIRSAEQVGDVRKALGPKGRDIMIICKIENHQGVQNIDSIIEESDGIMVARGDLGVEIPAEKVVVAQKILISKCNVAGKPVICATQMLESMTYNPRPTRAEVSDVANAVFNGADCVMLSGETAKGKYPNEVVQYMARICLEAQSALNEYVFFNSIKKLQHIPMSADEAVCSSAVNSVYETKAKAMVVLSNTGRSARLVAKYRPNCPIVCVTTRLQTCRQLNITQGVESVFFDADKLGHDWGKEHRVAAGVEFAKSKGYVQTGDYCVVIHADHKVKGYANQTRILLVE
# How it was run: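 Purified LmPYK (E451W mutant, 0.2 nM) was incubated 1 h at room temperature with 0.5 mM PEP and 0.1 mM ADP in 50 mM imidazole pH 7.2, 50 mM KCl, 7 mM MgCl2; ATP formed was read by PKLight luminescence, normalized to DMSO wells.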
# [6] = target: Pyruvate kinase PKM (Homo sapiens) (UniProt P14618); test: qHTS Assay for Activators of Human Muscle Pyruvate Kinase (AID 954; active means well fitted curve in the direction sought with a large enough effect, not every such curve was filed as active)
# Sequence of Pyruvate kinase PKM (Homo sapiens) (P14618 whole entry, looked up): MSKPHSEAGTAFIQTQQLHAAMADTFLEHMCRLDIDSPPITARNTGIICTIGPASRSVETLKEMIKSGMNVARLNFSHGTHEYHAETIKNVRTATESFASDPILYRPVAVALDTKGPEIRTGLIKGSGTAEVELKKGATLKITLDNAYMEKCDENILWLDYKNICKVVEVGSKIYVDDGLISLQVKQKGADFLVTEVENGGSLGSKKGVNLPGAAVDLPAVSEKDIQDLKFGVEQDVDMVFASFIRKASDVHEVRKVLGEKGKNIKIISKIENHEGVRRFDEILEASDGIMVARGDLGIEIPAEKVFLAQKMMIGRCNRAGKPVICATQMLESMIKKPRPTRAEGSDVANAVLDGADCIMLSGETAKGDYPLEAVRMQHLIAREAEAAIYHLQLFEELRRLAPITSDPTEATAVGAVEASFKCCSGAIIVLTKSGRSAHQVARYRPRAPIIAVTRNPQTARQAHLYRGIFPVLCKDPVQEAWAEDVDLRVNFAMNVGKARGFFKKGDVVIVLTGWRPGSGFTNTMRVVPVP
# How it was run: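 Reaction: 0.1 nM purified PKM2 with 0.5 mM phosphoenolpyruvate and 0.1 mM ADP, room temperature, 1 h. Readout: luciferase-based ATP luminescence after stop reagent. Activators judged against a 0.3 nM enzyme column.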
# [7] = target: Muscarinic acetylcholine receptor M1 (Rattus norvegicus) (UniProt P08482); test: qHTS Assay for Antagonists of Acetylcholine Muscarinic M1 Receptor: Kinetic Measurement of Intracellular Calcium Response (AID 943); further: nearly all actives have a fitted effect of over 75% in size; further: potency means the concentration at half of the fitted maximal effect
# How it was run: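 CHO cells stably expressing rat M1 were loaded with no-wash Fluo-4 dye for 1 h at 37C, pre-incubated 10 min with compound, then challenged with EC80 carbachol (100 nM final); kinetic calcium read 4 min, peak/basal ratio.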
# [8] = qHTS Assay for Identification of Small Molecule Antagonists for Thrombopoietin (TPO) Signaling Pathway (AID 918); details: TPO-dependent cell signaling reporter, antagonist mode; further: potency means the concentration at half of the fitted maximal effect; nearly all actives have a fitted effect of over 60% in size
# How it was run: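 Murine Ba/F3 cells stably expressing human TPO receptor and a Glycoprotein IIb promoter–luciferase reporter were IL-3-starved overnight, treated with compounds plus TPO (26 pM final, its EC50) for 24 hrs at 37 C, then read by luminescence.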
compound,measurement,setting,value
CN(C)CCC(c1ccc(Br)cc1)c1ccccn1 (stereo unspecified),Potency,[1],inactive
same,outcome,[2],inactive
COc1cc(CC(=O)O)ccc1O,Potency,[3],inactive
same,Potency,[4],inactive
same,Potency,[5],inactive
same,outcome,[6],inactive
O=C1OC(=O)C2C3CCC(O3)C12 (stereo unspecified),Potency,[1],inactive
same,outcome,[2],inactive
O=c1onc2n1-c1cc(Br)ccc1OC2,Potency,[3],inactive
same,Potency,[4],inactive
same,Potency,[5],inactive
C[C@H](O)C(=O)C1=Nc2c(nc(N)[nH]c2=O)NC1,Potency,[3],inactive
same,Potency,[4],inactive
same,Potency,[5],inactive
COc1ccc2c(c1)c(CC(=O)O)c(C)n2C(=O)c1ccccc1,Potency,[3],inactive
same,Potency,[7],inactive
same,Potency,[4],inactive
same,Potency,[5],inactive
same,outcome,[6],inactive
CC(C)[C@H](NC(=O)OCc1ccccc1)C(=O)N[C@H](C=O)Cc1ccccc1 (Cbz-Val-Phe-aldehyde),Potency,[3],inactive
same,Potency,[7],inactive
same,Potency,[5],inactive
O=S(=O)(c1cccc2c(Cl)cccc12)N1CCCNCC1,Potency,[3],inactive
same,Potency,[4],inactive
same,Potency,[5],inactive
same,outcome,[6],inactive
N#C/C(=C\c1ccc(O)c(O)c1)C(=O)NCCCNC(=O)/C(C#N)=C/c1ccc(O)c(O)c1,Potency,[3],inactive
same,Potency,[7],inactive
same,outcome,[6],inactive
CCCCCCCCCCC/C=C\C(C)(C)/C=C\CCCC(=O)O,Potency,[3],inactive
same,Potency,[7],inactive
same,Potency,[4],inactive
same,Potency,[5],inactive
same,outcome,[6],inactive
Nc1nc2[nH]c(=O)cnc2c(=O)[nH]1,Potency,[3],inactive
same,Potency,[7],inactive
same,Potency,[4],inactive
same,Potency,[5],inactive
Cc1cc2c(cc1Cl)N(C(=O)Nc1ccnc3ccccc13)CC2,Potency,[3],inactive
same,Potency,[7],inactive
same,Potency,[4],inactive
same,Potency,[5],inactive
same,outcome,[6],inactive
Cc1ccc([N+](=O)[O-])cc1S(=O)(=O)N(C)C,Potency,[3],inactive
same,Potency,[7],inactive
same,Potency,[4],inactive
same,Potency,[5],inactive
same,outcome,[6],inactive
N[C@@H](CS(=O)O)C(=O)O,Potency,[3],inactive
same,Potency,[4],inactive
same,Potency,[5],inactive
COc1ccccc1N1CCN(CCCCN2C(=O)c3ccccc3C2=O)CC1,Potency,[3],inactive
same,Potency,[5],inactive
same,outcome,[6],inactive
CCN(CC)CCCCCCCCOC(=O)c1cc(OC)c(OC)c(OC)c1,Potency,[7],2820 nM (active)
same,Potency,[4],2820 nM (active)
same,Potency,[5],inactive
c1ccc2c(c1)CC(N1CCN(c3cccc4c3OCCO4)CC1)C2,Potency,[3],inactive
same,Potency,[5],inactive
same,outcome,[6],inactive
Nn1nnc2ccccc21,Potency,[4],inactive
same,Potency,[5],inactive
same,outcome,[6],inactive
CC(C)(C)c1cc(/C=C(\C#N)C(N)=S)cc(C(C)(C)C)c1O,Potency,[5],inactive
same,outcome,[6],inactive
O=c1[nH]c2ccccc2c2ccccc12,Potency,[3],inactive
same,Potency,[5],inactive
same,outcome,[6],inactive
CCCc1c(OCCCOc2ccc(OCC(=O)O)cc2)ccc(C(C)=O)c1O,Potency,[3],inactive
same,Potency,[4],inactive
same,Potency,[5],inactive
same,outcome,[6],inactive
Oc1ccc(Cn2cc[nH]c2=S)cc1,Potency,[3],inactive
same,Potency,[4],inactive
same,Potency,[5],inactive
same,outcome,[6],inactive
Nc1ccc2c3c(cccc13)C(=O)NC2=O,Potency,[3],inactive
same,Potency,[5],inactive
same,outcome,[6],inactive
N=C(N)SCCc1cnc[nH]1,Potency,[8],794 nM (active)
same,Potency,[4],inactive
same,Potency,[5],inactive
same,outcome,[6],inactive
Fc1ccc(CN(C2=NCCN2)c2c(Cl)cccc2Cl)cc1,Potency,[3],inactive
same,Potency,[5],inactive
same,outcome,[6],inactive
COc1ccc(NC(=O)c2ccc(-c3ccc(-c4noc(C)n4)cc3C)cc2)cc1N1CCN(C)CC1,Potency,[8],10000 nM (active)
same,Potency,[5],inactive
same,outcome,[6],inactive
O=C(O)Cc1ccc(O)c(O)c1,Potency,[5],inactive
same,outcome,[6],inactive
